# Measured values published in PubChem BioAssay AID1159580 (chemical genetic matrix, 2015).
# The campaign covered roughly 5,500 compounds. About 2,000 (36%) were called active. Roughly 18% stayed inconclusive and do not appear here. The list shows a part of the results. A number with no mark means an inactive call. Cut-off read from the data, not from the text of the source: active = normalized growth mostly below about 0.91 (no sharp cut-off); inconclusive = no clear call, values can overlap the other calls; inactive = mostly above about 0.92.
# Assay: chemical genetic growth profiling, strain panel (AID 1159580);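 note: tested at 20 µM; growth read once vehicle control cultures reached saturation at 30 °C; 1 = growth at the plate median or of vehicle wells; lower values mean less growth of the strain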
# Conditions: S. cerevisiae deletion strains, growth OD
smiles,measurement,setting,value
CC(C)[C@@H]1NC(=O)[C@H](CCCCN)NC(=O)[C@@H](Cc2c[nH]c3ccccc23)NC(=O)[C@H](Cc2ccc(O)cc2)NC(=O)[C@H](C)N(C)C(=O)[C@H](Cc2ccccc2)NC1=O,normalized growth,"locus YAL040C, strain CLN3, active compounds read low",0.981
same,normalized growth,"locus YCL061C, strain MRC1 (second series), active compounds read low",0.988
same,normalized growth,"locus YDR363W, strain ESC2, active compounds read low",0.995
same,normalized growth,"locus YER002W, strain NOP16, active compounds read low",1.01
same,normalized growth,"locus YMR263W, strain SAP30, active compounds read low",0.994
same,normalized growth,"locus YMR307W, strain GAS1, active compounds read low",0.879 (active)
same,normalized growth,"locus YNL175C, strain NOP13, active compounds read low",0.988
same,normalized growth,"locus YNL197C, strain WHI3, active compounds read low",0.988
same,normalized growth,"locus YNL224C, strain SQS1, active compounds read low",1
same,normalized growth,"locus YNL322C, strain KRE1, active compounds read low",0.984
same,normalized growth,"locus YOR083W, strain WHI5 (second series), active compounds read low",0.989
